SMILES strings stand for the structures. The panel holds about 83,000 compounds, 20% with a hit somewhere; the sample as a whole holds those more often.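 Values shown are percent growth following 48 h exposure of cells in 96-well plates to a single concentration of compound; below 10 was considered active.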 Values without a mark were called inactive. The source made the active and inactive calls.

Some test systems named below: NCI-H23 lung; NCI-H226 lung; NCI-H322M lung; HOP-62 NSCLC; NCI-H460 lung; HOP-92 NSCLC; NCI-H522 lung; A549/ATCC NSCLC; 786-0 renal; COLO 205 colon; DU-145 prostate; K-562 leukemia; MALME-3M melanoma; MDA-MB-231 breast; RXF 393 renal; SF-268 CNS; SF-295 CNS; SF-539 CNS; UACC-257 melanoma; M14 melanoma.
Common to all, as to assay: NCI-60 one-dose screen, 48 h (100 = growth as untreated, 0 = no growth, -100 = all killed)
Holding throughout (conditions): 10 µM unless noted

With `Cc1cc2cc3cc(C)c(N)cc3[n+](C)c2cc1N`, the growth in the assay with NCI-H23 lung is 0.672% (active); with NCI-H226 lung, 30.9%; in the assay on NCI-H322M lung it was 28.4%; with HOP-62 NSCLC it was 19.3%; in the assay with NCI-H460 lung, -14.5% (active); with HOP-92 NSCLC, -11.9% (active). Besides, the growth in the assay with NCI-H522 lung was -4.5% (active); in the assay with A549/ATCC NSCLC it was 3.82% (active); with 786-0 renal, 14.7%; in the assay with COLO 205 colon it was -46.5% (active); in the assay with DU-145 prostate, 19.1%; with K-562 leukemia, 9.81% (active). Also, the growth in the assay on MALME-3M melanoma was 1.11% (active); with MDA-MB-231 breast, 20.2%; in the assay with RXF 393 renal, 26.3%; in the assay on SF-268 CNS, 14.2%; with SF-295 CNS it was -4.54% (active); in the assay with SF-539 CNS, 17.3%. In addition, the growth in the assay on UACC-257 melanoma is 5.88% (active); in the assay on M14 melanoma it was 18.7%.

With `C[C@H]1[C@H](C)CC[C@]2(CO)CC[C@]3(C)C(=CC[C@@H]4[C@@]5(C)Cc6c([nH]c7ccccc67)C(C)(C)[C@@H]5CC[C@]43C)[C@H]12`, the growth is 74.6% in the assay with NCI-H23 lung; 76.9% in the assay on NCI-H226 lung; 72.3% in the assay on NCI-H322M lung; 89% in the assay with HOP-62 NSCLC; 66.8% in the assay on NCI-H460 lung; 101% with HOP-92 NSCLC. Moreover, the growth with NCI-H522 lung is -12.7% (active); in the assay with A549/ATCC NSCLC, 81%; in the assay with 786-0 renal it was 76.1%; in the assay on COLO 205 colon, 95.1%; with DU-145 prostate, 71.1%; in the assay on K-562 leukemia, 52.4%. The growth in the assay on MALME-3M melanoma was 46.9%; in the assay with MDA-MB-231 breast, 88.8%; with RXF 393 renal, 84.1%; in the assay with SF-268 CNS, 74.5%; in the assay with SF-295 CNS, 81.2%; in the assay with SF-539 CNS, 96%. Besides, the figures for the growth in the assay with UACC-257 melanoma and in the assay with M14 melanoma were 108% and 92.8%, respectively.

Turning to `CCCC/C(=N\N=C(N)N)c1ccc(F)cc1`, the growth in the assay on NCI-H23 lung was 34.9%; with NCI-H226 lung, 31.6%; in the assay on NCI-H322M lung, 61.5%; with HOP-62 NSCLC it was 27.9%; in the assay on NCI-H460 lung, 16.2%; with HOP-92 NSCLC it was 31.4%. Also, the growth in the assay with NCI-H522 lung is 10.2%; in the assay on A549/ATCC NSCLC, 31.8%; in the assay with 786-0 renal, 26.8%; with COLO 205 colon, 8.47% (active); with DU-145 prostate it was 44.1%; in the assay on K-562 leukemia, 10.4%. Also, the growth is 40.6% with MALME-3M melanoma; 59.3% with MDA-MB-231 breast; -5.71% (active) in the assay with RXF 393 renal; 45.2% with SF-268 CNS; 18.4% in the assay on SF-295 CNS; 11.7% with SF-539 CNS. For the same compound, the growth with UACC-257 melanoma is 44.1%; with M14 melanoma it was 13.7%.

In the case of `CCc1c(Nc2ccc(C)cc2)[nH]c(N)nc1=S`, the growth in the assay on NCI-H23 lung is 97%; in the assay on NCI-H226 lung it was 95.3%; in the assay with NCI-H322M lung, 106%; with HOP-62 NSCLC, 98.1%; with NCI-H460 lung, 106%; in the assay on HOP-92 NSCLC, 108%. Also, the growth was 96.9% in the assay with NCI-H522 lung; 101% in the assay on A549/ATCC NSCLC; 104% in the assay with 786-0 renal; 109% in the assay on COLO 205 colon; 104% with DU-145 prostate; 115% in the assay with K-562 leukemia. For the same compound, the growth with MALME-3M melanoma was 103%; in the assay with MDA-MB-231 breast, 98.8%; with RXF 393 renal, 113%; in the assay on SF-268 CNS, 103%; in the assay with SF-295 CNS, 96.2%; in the assay with SF-539 CNS, 103%. The growth with UACC-257 melanoma is 104%; in the assay with M14 melanoma it was 98.7%.

Take `O=C(NNc1nc(Cl)nc(N2CCN(C(c3ccccc3)c3ccccc3)CC2)n1)c1ccccc1`: the growth is -9.53% (active) with NCI-H23 lung; 48% in the assay on NCI-H226 lung; 32% in the assay on NCI-H322M lung; 47.6% in the assay with HOP-62 NSCLC; 86.3% with NCI-H460 lung; 52.2% in the assay with HOP-92 NSCLC. The growth in the assay on NCI-H522 lung was -68.3% (active); in the assay on A549/ATCC NSCLC, 98.7%; with 786-0 renal it was 70.5%; in the assay with COLO 205 colon it was 24.1%; in the assay with DU-145 prostate, 46.6%; in the assay on K-562 leukemia it was -38.8% (active). Moreover, the growth was -14.4% (active) with MALME-3M melanoma; -54.3% (active) with MDA-MB-231 breast; -47.1% (active) in the assay on RXF 393 renal; 63.1% in the assay on SF-268 CNS; 92.3% in the assay on SF-295 CNS; -33% (active) in the assay on SF-539 CNS. For the same compound, the growth in the assay on UACC-257 melanoma was -1.56% (active); with M14 melanoma it was 10.5%.

On to `CC(=O)OCC(=O)C1(O)C(C)CC2C3C=C(C)C4=Cc5c(cnn5-c5ccccc5)CC4(C)C3C(O)CC21C` (stereo not given), for which the growth is 8.49% (active) with NCI-H23 lung; 43.2% in the assay with NCI-H226 lung; 57.9% with NCI-H322M lung; 7.4% (active) with HOP-62 NSCLC; 6.3% (active) in the assay with NCI-H460 lung; -0.484% (active) with HOP-92 NSCLC. In addition, the growth is 4.55% (active) with NCI-H522 lung; 24.5% in the assay on A549/ATCC NSCLC; -39.2% (active) in the assay on 786-0 renal; -70.1% (active) with COLO 205 colon; 27.1% with DU-145 prostate; 2.57% (active) with K-562 leukemia. Besides, the growth in the assay on MALME-3M melanoma was 25.6%; with MDA-MB-231 breast, -11.2% (active); with RXF 393 renal it was -5.14% (active); in the assay on SF-268 CNS it was 31.1%; with SF-295 CNS, -51.1% (active); in the assay on SF-539 CNS, -21.3% (active). In addition, the figures for the growth in the assay on UACC-257 melanoma and in the assay with M14 melanoma were 52.3% and -4.56% (active), respectively.

Turning to `CCCCCCCCOC(=O)c1ccc(O)c(OC)c1`, the growth with NCI-H23 lung is 92.5%; in the assay with NCI-H226 lung it was 88.5%; with NCI-H322M lung it was 86.9%; in the assay on HOP-62 NSCLC, 99.3%; in the assay on NCI-H460 lung it was 104%; in the assay with HOP-92 NSCLC it was 84.9%. In addition, the growth in the assay on NCI-H522 lung is 73%; with A549/ATCC NSCLC it was 89.6%; in the assay on 786-0 renal, 106%; with COLO 205 colon, 114%; in the assay on DU-145 prostate, 104%; in the assay on K-562 leukemia, 116%. Further, the growth is 99.7% with MALME-3M melanoma; 85% in the assay with MDA-MB-231 breast; 100% with RXF 393 renal; 83.8% in the assay with SF-268 CNS; 98.7% with SF-295 CNS; 92.6% with SF-539 CNS. The figures for the growth in the assay on UACC-257 melanoma and with M14 melanoma were 86.6% and 106%, respectively.

The values are drawn from PubChem BioAssay (NCI).
